Experimental data reported in PubChem BioAssay (NCATS).
Records with an inconclusive call do not appear. The source made the active and inactive calls. Unless noted, calls come from the whole dose curve; as a rule, active = well fitted curve in the direction sought with a large enough effect; inconclusive = small, poorly fitted or top-dose-only effect, or another doubt; inactive = no such curve, though single readings can be large; an effect the other way counts as inactive or inconclusive.

Legend:
[1] = molecular target: Lysosomal acid glucosylceramidase (Homo sapiens) (UniProt P04062); assay: Glucocerebrosidase-p2 (AID 348; in the data active = potency below about 10 µM; note: potency is the fitted concentration of half-maximal effect); conditions: purified GBA, blue fluorogenic substrate, 40 min
Sequence of Lysosomal acid glucosylceramidase (Homo sapiens) (P04062 whole entry, looked up): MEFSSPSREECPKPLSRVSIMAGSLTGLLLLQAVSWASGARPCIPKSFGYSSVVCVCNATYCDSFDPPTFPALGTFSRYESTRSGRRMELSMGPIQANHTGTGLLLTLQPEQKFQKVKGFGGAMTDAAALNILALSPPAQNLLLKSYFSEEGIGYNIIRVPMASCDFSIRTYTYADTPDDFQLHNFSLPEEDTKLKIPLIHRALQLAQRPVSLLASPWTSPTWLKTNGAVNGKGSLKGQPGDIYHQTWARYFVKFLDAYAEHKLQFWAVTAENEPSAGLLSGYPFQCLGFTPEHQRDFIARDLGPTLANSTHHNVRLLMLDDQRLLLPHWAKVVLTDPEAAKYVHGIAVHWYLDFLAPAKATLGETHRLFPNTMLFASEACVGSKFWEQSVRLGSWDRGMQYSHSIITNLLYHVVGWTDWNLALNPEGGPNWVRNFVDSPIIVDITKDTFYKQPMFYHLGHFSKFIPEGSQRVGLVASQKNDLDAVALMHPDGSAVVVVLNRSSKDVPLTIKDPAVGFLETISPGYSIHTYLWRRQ
Summary of the method: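 Compounds titrated from 0.6 nM upwards against 0.2 nM enzyme in pH 5.9 citric acid/KH2PO4, taurocholate, tween-20; blue fluorogenic substrate 80 uM, 40 min room temperature, stopped and read Ex 365/Em 440 for AC50.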

[2] = AP1 Signaling Pathway (AID 357; active = well fitted curve in either direction with a large enough effect, not every such curve was filed as active;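 note: ME-180 reporter cells stimulated with EGF at its EC50 level; % is set by controls: 0 for no effect and ±100 for the full control effect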); conditions: ME-180 AP-1-bla reporter, EGF-induced, beta-lactamase ratio, 5 h; at 7.69 µM (top of the series) unless noted
Summary of the method: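 Read-out was the 460nm/530nm emission ratio (excitation 405nm) after CCF4 loading for 2.5 hours at room temperature. Cells carried an AP-1-driven beta-lactamase reporter, were stimulated with EC50 EGF plus compound for 5 hours, and AC50 values came from titrations.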

[3] = molecular target: Cytochrome P450 1A2 (Homo sapiens) (UniProt P05177); assay: p450-cyp1a2 (AID 410; calls by dose curve; note: potency is the fitted concentration of half-maximal effect); conditions: recombinant CYP1A2, luciferin-ME demethylation, luminescence; series mostly up to 57 µM
Sequence of Cytochrome P450 1A2 (Homo sapiens) (P05177 whole entry, looked up): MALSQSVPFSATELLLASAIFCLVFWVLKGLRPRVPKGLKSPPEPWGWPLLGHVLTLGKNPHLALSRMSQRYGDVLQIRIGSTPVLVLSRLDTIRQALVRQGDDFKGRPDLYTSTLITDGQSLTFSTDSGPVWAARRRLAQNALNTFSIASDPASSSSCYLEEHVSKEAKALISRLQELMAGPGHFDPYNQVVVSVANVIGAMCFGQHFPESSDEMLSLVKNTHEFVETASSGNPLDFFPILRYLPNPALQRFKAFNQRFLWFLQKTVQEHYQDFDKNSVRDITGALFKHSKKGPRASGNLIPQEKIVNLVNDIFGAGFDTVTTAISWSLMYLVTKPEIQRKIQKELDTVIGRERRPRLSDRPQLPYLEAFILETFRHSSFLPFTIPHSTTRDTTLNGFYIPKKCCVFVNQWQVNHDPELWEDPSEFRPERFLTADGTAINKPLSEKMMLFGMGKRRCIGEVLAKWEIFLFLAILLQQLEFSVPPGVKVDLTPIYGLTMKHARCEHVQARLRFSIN
Summary of the method: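 Luminescent readout of luciferin formed from Luciferin-ME by human CYP1A2; data normalized against complete inhibition by 57 uM furafylline. Enzyme 20nM, substrate 100uM at Km, 100mM KPO4 buffer, 60 min reaction at room temperature.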

[4] = NFAT Signaling Pathway (AID 444; active = well fitted curve in either direction with a large enough effect, not every such curve was filed as active;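 note: carbachol stimulus at about its EC50 of 1 µM final; % is set by controls: 0 for no effect and ±100 for the full control effect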); conditions: Jurkat NFAT-bla M1, carbachol, beta-lactamase ratio, 5 h; at 7.69 µM (top of the series) unless noted
Summary of the method: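 Jurkat cells carrying an NFAT-driven β-lactamase reporter and co-transfected muscarinic M1 receptor were treated with compound plus carbachol (1 uM final, an EC50 level) for 5 h at 37 °C. CCF4 loading followed for 1 h at RT; 460/530 nm ratio gave %activity.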

[5] = Stat Signaling Pathway (AID 446; active = well fitted curve in either direction with a large enough effect, not every such curve was filed as active;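 note: ME-180 cervical cancer cells given 40 pM IL-6 alongside compound; SIE-controlled beta-lactamase reporter measured as 460/530 nm FRET emission ratio; % is set by controls: 0 for no effect and ±100 for the full control effect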); conditions: ME-180 SIE beta-lactamase reporter, IL-6 stimulated, 5 h; at 7.69 µM (top of the series) unless noted
Summary of the method: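 ME-180 cells carrying a SIE-driven beta-lactamase reporter are stimulated with 40 pM IL-6 for 5 h at 37C in the presence of compound. The 460/530 nm FRET substrate ratio is read after 2.5 h at RT. Data are normalised to 300 pM IL-6 and to 125 nM JAK inhibitor controls.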

[6] = molecular target: Glucocorticoid receptor (Homo sapiens) (UniProt P04150); assay: GR-GFP Redistribution (AID 450;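 active = compounds whose dose series gives a full or clear partial fitted curve of increased nuclear translocation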; note: potency is the fitted concentration of half-maximal effect); conditions: U2OS GR-GFP nuclear translocation, laser cytometry, 2 h
Sequence of Glucocorticoid receptor (Homo sapiens) (P04150 whole entry, looked up, the tested form may be a part): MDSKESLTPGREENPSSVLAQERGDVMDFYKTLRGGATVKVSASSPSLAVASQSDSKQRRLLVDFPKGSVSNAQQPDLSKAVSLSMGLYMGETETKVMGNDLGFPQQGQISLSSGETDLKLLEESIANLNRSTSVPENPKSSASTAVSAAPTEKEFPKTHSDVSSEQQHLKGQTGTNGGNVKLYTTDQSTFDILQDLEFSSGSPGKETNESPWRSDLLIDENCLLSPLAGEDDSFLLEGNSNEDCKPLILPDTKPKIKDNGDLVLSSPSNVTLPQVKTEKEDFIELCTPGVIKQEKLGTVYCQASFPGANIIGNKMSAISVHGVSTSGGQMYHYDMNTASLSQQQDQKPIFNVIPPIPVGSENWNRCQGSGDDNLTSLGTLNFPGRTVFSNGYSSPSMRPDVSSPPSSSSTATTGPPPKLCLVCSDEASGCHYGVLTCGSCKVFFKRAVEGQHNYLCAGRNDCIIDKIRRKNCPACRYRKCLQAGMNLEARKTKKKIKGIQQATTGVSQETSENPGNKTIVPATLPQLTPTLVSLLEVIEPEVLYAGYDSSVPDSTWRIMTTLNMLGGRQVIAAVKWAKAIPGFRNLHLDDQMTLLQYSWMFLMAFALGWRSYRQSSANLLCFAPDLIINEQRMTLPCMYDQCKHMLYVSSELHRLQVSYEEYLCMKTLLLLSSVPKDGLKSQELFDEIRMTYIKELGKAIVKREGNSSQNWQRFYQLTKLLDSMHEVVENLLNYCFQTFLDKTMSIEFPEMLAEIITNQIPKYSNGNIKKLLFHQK

[7] = molecular target: Glucocorticoid receptor (Homo sapiens) (UniProt P04150); assay: GR-EFC Redistribution (AID 451; calls by dose curve; note: potency is the fitted concentration of half-maximal effect); conditions: CHO-K1 GR-EFC translocation, beta-gal luminescence, 2 h
Summary of the method: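 CHO-K1 cells stably expressing nuclear-localized β-gal enzyme acceptor and GR fused C-terminally to the enzyme donor fragment; ligand-driven nuclear translocation restores β-gal by complementation. Compounds titrated up to 46 uM final, 2 h at 37 °C; luminescence read.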

[8] = molecular target: Mitogen-activated protein kinase 10 (Mus musculus) (UniProt Q61831); assay: JNK3 AlphaScreen Assay (AID 530; active = well fitted curve in either direction with a large enough effect, not every such curve was filed as active;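 note: kinase came from lysate of stimulated human HepG2 cells; signal reports phosphorylation of biotinylated GST-cJun 1-79 at Ser73 with 10 µM ATP; % is set by controls: 0 for no effect and ±100 for the full control effect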); conditions: JNK3 lysate, c-Jun phosphorylation; series mostly up to 57.1 µM
Summary of the method: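 Inhibitors reduce antibody binding to phosphorylated biotin-cJun, lowering AlphaScreen luminescence. Lysates from HepG2 cells pre-activated by IL-1beta plus TNF-alpha supplied JNK3; compounds were titrated.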

[9] = molecular target: 3',5'-cyclic-AMP phosphodiesterase 4B (Homo sapiens) (UniProt Q07343); assay: qHTS Assay for Inhibitors of PDE-IV (AID 607; active = well fitted activation curve with a large enough effect in the main read-out, with a control signal flat, not every such curve was filed as active; note: % of control where 0% means no effect); conditions: HEK293 ACTOne CNG channel cells, membrane potential fluorescence; series mostly up to 22.9 µM
Sequence of 3',5'-cyclic-AMP phosphodiesterase 4B (Homo sapiens) (Q07343 whole entry, looked up): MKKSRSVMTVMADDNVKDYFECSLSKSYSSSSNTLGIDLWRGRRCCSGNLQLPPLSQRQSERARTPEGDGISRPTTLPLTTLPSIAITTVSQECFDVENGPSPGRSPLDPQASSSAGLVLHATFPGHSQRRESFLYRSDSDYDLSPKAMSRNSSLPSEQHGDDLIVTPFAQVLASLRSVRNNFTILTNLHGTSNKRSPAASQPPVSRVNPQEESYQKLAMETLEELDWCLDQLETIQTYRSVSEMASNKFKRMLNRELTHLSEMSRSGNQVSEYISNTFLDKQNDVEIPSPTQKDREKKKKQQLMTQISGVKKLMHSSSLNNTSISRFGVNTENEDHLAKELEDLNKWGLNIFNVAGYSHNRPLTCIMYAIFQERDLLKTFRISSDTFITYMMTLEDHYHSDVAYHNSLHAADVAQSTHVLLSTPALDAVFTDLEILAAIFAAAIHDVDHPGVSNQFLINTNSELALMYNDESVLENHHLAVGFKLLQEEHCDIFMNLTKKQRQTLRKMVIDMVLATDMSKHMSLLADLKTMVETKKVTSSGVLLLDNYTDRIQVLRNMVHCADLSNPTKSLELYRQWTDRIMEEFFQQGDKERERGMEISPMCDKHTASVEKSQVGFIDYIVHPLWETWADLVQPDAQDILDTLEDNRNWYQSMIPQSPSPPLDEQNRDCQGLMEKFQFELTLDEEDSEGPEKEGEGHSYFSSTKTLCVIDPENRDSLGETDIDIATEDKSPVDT
Summary of the method: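 HEK293 ACTOne cells with CNG channel (1000/well), endogenous PDE4; membrane potential dye, compounds up to 22.9 uM final. Fluorescence Ex 535/Em 590; RO 20-1724 (100 uM final) as reference.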

[10] = molecular target: Cytochrome P450 3A4 (Homo sapiens) (UniProt P08684); assay: qHTS Assay for Inhibitors and Substrates of Cytochrome P450 3A4 (AID 884); conditions: recombinant CYP3A4, Luciferin-PPXE luminescence; series mostly up to 57.1 µM; note: potency is the fitted concentration of half-maximal effect; nearly all actives have a fitted effect of over 50% in size
Sequence of Cytochrome P450 3A4 (Homo sapiens) (P08684 whole entry, looked up): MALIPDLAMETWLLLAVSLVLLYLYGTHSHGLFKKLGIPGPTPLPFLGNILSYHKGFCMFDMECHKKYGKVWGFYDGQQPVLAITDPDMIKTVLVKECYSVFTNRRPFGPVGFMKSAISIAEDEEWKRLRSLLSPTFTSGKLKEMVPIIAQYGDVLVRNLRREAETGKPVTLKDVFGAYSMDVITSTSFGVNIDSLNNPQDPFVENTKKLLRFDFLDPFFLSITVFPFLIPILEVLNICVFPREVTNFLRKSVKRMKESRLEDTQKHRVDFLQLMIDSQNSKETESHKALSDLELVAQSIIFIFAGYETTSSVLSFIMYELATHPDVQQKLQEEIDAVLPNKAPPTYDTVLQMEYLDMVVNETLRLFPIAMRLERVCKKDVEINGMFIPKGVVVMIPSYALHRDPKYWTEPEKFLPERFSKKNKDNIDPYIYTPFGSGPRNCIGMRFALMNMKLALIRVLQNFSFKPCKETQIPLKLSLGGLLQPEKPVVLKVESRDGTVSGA
Summary of the method: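 20 nM human CYP3A4 with 25 uM Luciferin-PPXE (at KM) in 200 mM KPO4, preincubated 10 min with compound; NADPH regeneration started a 60 min RT reaction. Luciferin detected by luminescence, normalized to 57 uM ketoconazole as full inhibition.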

[11] = molecular target: Cytochrome P450 3A4 (Homo sapiens) (UniProt P08684); assay: qHTS Assay for Activators of Cytochrome P450 3A4 (AID 885); conditions: recombinant CYP3A4, Luciferin-PPXE luminescence, 60 min; series mostly up to 57.1 µM; note: nearly all actives have a fitted effect of over 65% in size
Summary of the method: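 Human CYP3A4 (20 nM) with Luciferin-PPXE at 25 uM (its KM) in 200 mM KPO4; 10 min compound preincubation, then NADPH regeneration and 60 min reaction at RT. Luciferin read by luminescence; normalized to 57 uM ketoconazole full inhibition.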

[12] = molecular target: Cytochrome P450 2D6 (Homo sapiens) (UniProt P10635); assay: qHTS Assay for Inhibitors and Substrates of Cytochrome P450 2D6 (AID 891); conditions: recombinant CYP2D6, luciferin-ME EGE luminescence; series mostly up to 57.1 µM; note: potency is the fitted concentration of half-maximal effect; nearly all actives have a fitted effect of over 60% in size
Sequence of Cytochrome P450 2D6 (Homo sapiens) (P10635 whole entry, looked up): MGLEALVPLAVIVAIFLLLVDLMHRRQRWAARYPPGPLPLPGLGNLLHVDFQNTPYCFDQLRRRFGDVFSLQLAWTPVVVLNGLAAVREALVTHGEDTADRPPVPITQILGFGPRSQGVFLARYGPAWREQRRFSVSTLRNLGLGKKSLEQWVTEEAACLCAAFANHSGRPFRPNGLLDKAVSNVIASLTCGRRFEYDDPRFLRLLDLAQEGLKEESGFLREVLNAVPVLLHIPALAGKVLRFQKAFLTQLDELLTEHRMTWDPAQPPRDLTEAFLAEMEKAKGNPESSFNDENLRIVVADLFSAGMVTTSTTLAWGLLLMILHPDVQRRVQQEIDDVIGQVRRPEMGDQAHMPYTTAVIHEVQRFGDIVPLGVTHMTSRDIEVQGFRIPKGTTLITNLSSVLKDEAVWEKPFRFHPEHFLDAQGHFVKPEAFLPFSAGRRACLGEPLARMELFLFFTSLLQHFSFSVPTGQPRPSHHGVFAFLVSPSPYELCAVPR
Summary of the method: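 Human CYP2D6 (5 nM) with 30 uM Luciferin-ME EGE (at Km) in 100 mM KPO4, compound preincubated 10 min, then NADPH regeneration system for 60 min at room temperature. Luciferin read by luminescence; normalized to 1.43 uM quinidine.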

[13] = molecular target: Cytochrome P450 2C19 (Homo sapiens) (UniProt P33261); assay: qHTS Assay for Inhibitors and Substrates of Cytochrome P450 2C19 (AID 899); conditions: recombinant CYP2C19, luciferin-H EGE luminescence; series mostly up to 57.1 µM; note: % is set by controls: 0 for no effect and ±100 for the full control effect; nearly all actives have a fitted effect of over 60% in size
Sequence of Cytochrome P450 2C19 (Homo sapiens) (P33261 whole entry, looked up): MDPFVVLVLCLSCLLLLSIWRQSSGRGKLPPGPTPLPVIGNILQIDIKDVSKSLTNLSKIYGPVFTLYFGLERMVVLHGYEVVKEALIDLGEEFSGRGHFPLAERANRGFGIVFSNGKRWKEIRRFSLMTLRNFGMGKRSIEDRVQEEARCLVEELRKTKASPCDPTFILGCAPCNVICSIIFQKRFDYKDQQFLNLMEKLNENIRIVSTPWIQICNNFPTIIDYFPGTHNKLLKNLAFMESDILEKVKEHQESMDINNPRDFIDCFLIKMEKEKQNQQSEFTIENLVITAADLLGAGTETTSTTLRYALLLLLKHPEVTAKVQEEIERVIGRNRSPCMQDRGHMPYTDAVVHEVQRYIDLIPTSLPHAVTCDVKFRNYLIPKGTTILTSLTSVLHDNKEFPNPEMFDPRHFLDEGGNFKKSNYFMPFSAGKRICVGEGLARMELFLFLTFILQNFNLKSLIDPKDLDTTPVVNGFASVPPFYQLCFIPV
Summary of the method: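 NADPH-dependent conversion of Luciferin-H EGE (10uM, at KM) by 5nM enzyme in 50mM KPO4, 60 min at 37C following 10 min compound preincubation. Stopped with luciferin detection buffer; luminescence read after 20 min.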

[14] = Confirmation and Secondary Assay for Modulators of Hemoglobin Beta Chain Splicing at IVS2 654 locus (AID 910); conditions: HeLa EGFP-654 splicing reporter, GFP fluorescence, 48 h; series mostly up to 38.3 µM;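 note: per-well total GFP intensity by laser scanning cytometry after 2-day treatment; % of control where 0% means no effect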
Summary of the method: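 HeLa cells stably carrying EGFP interrupted by mutant beta-globin IVS2-654 intron (CMV-driven) were treated with compound for 2 days at 37C; corrected splicing was scored as total peak GFP intensity per well (488 nm excitation, 500-520 nm emission).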

[15] = Confirmation and Secondary Assay for Modulators of Hemoglobin Beta Chain Splicing at IVS2 705 locus (AID 930); conditions: HeLa EGFP-705 splicing reporter, GFP fluorescence, 48 h; series mostly up to 38.3 µM;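 note: HeLa cells stably expressing the EGFP-705 splicing reporter; GFP fluorescence per well restored by corrected splicing of the IVS2-705 intron in EGFP; % of control where 0% means no effect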
Summary of the method: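 HeLa IVS2-705 EGFP reporter cells, 500/well, compound 2 d at 37C; correct splicing yields fluorescent EGFP. Control: 500 nM antisense PNA. Read-out: total peak GFP intensity.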

[16] = Counterscreen qHTS for small molecule stabilizers of the endoplasmic reticulum resident proteome: GLuc-NoTag assay (AID 1508627); conditions: Gaussia luciferase NoTag secretion counterscreen, luminescence, thapsigargin 100 nM for final 4 h; series mostly up to 76.4 µM;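 note: SH-SY5Y cells given compound then 100 nM thapsigargin to empty ER calcium; 0% = thapsigargin alone and -100% = DMSO vehicle control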
Summary of the method: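 SH-SY5Y cells stably expressing constitutively secreted GLuc (no SERCaMP tag) were pre-incubated 5 h, treated with compound for 19 h, then 100 nM thapsigargin for 4 h at 37C; medium GLuc read by coelenterazine luminescence.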

[17] = Confirmatory qHTS for small molecule stabilizers of the endoplasmic reticulum resident proteome: Secreted ER Calcium Modulated Protein (SERCaMP) assay (AID 1508628); conditions: SERCaMP secreted luciferase ER calcium/proteostasis reporter; series mostly up to 76.3 µM; note: nearly all actives have a fitted effect of over 40% in size; note: potency is the fitted concentration of half-maximal effect
Summary of the method: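 SH-SY5Y cells stably expressing GLuc-SERCaMP, treated 16 h with compound (primary 1.53, 7.67, 38.3 uM; confirmation 11 concentrations, up to 76.6 uM), then 100 nM thapsigargin for 4 h. Secreted Gaussia luciferase in medium read by coelenterazine luminescence.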

[18] = Cell Viability qHTS for small molecule stabilizers of the endoplasmic reticulum resident proteome (AID 1508629); conditions: cell viability counter-screen, 100 nM thapsigargin for final 4 h
[19] = molecular target: Glutathione peroxidase 1 (Homo sapiens) (UniProt P07203); assay: Primary qHTS Assay for Inhibitors of Recombinant Selenoprotein Glutathione Peroxidase 1 (GPX1) (AID 1845191); conditions: recombinant GPX1, GR-coupled NADPH fluorescence, 15 min; series mostly up to 48.8 µM; note: % is set by controls: 0 for no effect and ±100 for the full control effect; nearly all actives have a fitted effect of over 65% in size
Sequence of Glutathione peroxidase 1 (Homo sapiens) (P07203 whole entry, looked up): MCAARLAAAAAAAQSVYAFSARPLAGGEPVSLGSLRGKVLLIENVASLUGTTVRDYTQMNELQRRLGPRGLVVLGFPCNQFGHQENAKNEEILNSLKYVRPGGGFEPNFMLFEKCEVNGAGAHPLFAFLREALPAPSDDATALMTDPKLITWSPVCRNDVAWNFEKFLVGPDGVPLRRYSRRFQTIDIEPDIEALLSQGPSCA
Summary of the method: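 Recombinant GPX1 (10 nM final) was preincubated with compound for 30 min at room temperature, then reacted with 1 mM GSH, 0.5 mM CHP, 0.5 mM NADPH and 100 nM glutathione reductase; NADPH fluorescence (340/450 nm) was read at 0 and 15 min.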

[20] = molecular target: Phospholipid hydroperoxide glutathione peroxidase GPX4 (Homo sapiens) (UniProt P36969); assay: Primary qHTS Assay for Inhibitors of Recombinant Selenoprotein Glutathione Peroxidase 4 (GPX4) (AID 1845192); conditions: recombinant GPX4, GR-coupled NADPH fluorescence, 15 min; series mostly up to 50 µM; note: % is set by controls: 0 for no effect and ±100 for the full control effect; nearly all actives have a fitted effect of over 65% in size
Sequence of Phospholipid hydroperoxide glutathione peroxidase GPX4 (Homo sapiens) (P36969 whole entry, looked up): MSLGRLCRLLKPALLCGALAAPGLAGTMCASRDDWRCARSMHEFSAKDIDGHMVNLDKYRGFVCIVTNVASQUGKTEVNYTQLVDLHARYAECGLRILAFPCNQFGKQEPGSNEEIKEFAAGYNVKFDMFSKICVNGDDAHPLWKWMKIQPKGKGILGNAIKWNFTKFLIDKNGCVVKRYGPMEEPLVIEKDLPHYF
Summary of the method: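 GR-coupled readout: 100 nM GR, 1 mM GSH, 0.5 mM NADPH; NADPH fluorescence (ex 340/em 450 nm) read at t=0 and after 15 min RT. GPX4 200 nM, preincubated 30 min with compound; substrate 0.5 mM CHP.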

[21] = qHTS Assay for Lipid Storage Modulators (AID 1519; calls by dose curve); conditions: Drosophila S3 cells, BODIPY lipid droplet/cell ratio, laser cytometry, cells loaded with oleic acid
Summary of the method: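 Cells seeded at 5,000 per well were treated with compounds over a concentration series and loaded with oleic acid (400 uM, as added). Lipid droplet fluorescence (488 nm excitation, 500-530 nm channel) was read by laser-scanning cytometry and normalized to 20 uM Triacsin C.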

[22] = molecular target: Dual specificity protein kinase CLK4 (Homo sapiens) (UniProt Q9HAZ1); assay: qHTS Assay for Inhibitors of CDC-like Kinase 4 (Kinase-Glo Assay) (AID 1770); conditions: recombinant Clk4, Kinase-Glo ATP depletion luminescence; series mostly up to 66.7 µM; note: % is set by controls: 0 for no effect and ±100 for the full control effect; nearly all actives have a fitted effect of over 65% in size
Sequence of Dual specificity protein kinase CLK4 (Homo sapiens) (Q9HAZ1 whole entry, looked up): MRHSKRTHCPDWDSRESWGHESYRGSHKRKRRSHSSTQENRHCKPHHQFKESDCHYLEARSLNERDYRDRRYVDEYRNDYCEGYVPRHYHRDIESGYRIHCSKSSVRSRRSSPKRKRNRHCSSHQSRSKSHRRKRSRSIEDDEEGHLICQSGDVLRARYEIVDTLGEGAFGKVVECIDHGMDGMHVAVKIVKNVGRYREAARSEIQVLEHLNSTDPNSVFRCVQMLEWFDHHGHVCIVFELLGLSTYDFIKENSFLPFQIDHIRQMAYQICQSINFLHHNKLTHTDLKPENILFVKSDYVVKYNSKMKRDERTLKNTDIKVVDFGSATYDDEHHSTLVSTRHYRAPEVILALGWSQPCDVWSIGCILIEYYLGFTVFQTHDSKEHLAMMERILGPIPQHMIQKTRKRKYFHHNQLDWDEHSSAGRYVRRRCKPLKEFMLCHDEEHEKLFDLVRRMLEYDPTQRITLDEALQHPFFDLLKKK
Summary of the method: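 Recombinant human Clk4 (25 nM) phosphorylated RS repeat peptide (100 uM) with 1 uM ATP in Tris pH 7.5/MgCl2/EGTA/DTT/Triton buffer for 4.5 h at room temperature. Residual ATP was quantified by Kinase-Glo luciferase luminescence.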

[23] = molecular target: Dual specificity protein kinase CLK4 (Homo sapiens) (UniProt Q9HAZ1); assay: qHTS Assay for Inhibitors of CDC-like Kinase 4 (ADP-Glo Assay) (AID 1771); conditions: recombinant CLK4, ADP-Glo luminescence; series mostly up to 80 µM; note: % is set by controls: 0 for no effect and ±100 for the full control effect; nearly all actives have a fitted effect of over 70% in size
Summary of the method: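 Luminescence from ADP-Glo reports ADP produced by 25 nM Clk4 acting on 100 uM RS repeat peptide with 1 uM ATP over 1 hr at room temperature; residual ATP is depleted before ADP is converted to ATP for detection.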

[24] = molecular target: Dual specificity protein kinase CLK4 (Homo sapiens) (UniProt Q9HAZ1); assay: qHTS Assay for Inhibitors of CDC-like Kinase 4 (ADP-FP Assay) (AID 1795); conditions: Transcreener ADP fluorescence polarization; series mostly up to 50 µM; note: % is set by controls: 0 for no effect and ±100 for the full control effect; nearly all actives have a fitted effect of over 60% in size
Summary of the method: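 Recombinant human Clk4 (6.25 nM) phosphorylated RS repeat peptide (100 uM) with 1 uM ATP in Tris pH 7.5/MgCl2/EGTA/DTT/Triton buffer for one hour. ADP was quantified by Transcreener competitive fluorescence polarization against an ADP calibration curve.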

[25] = molecular target: Ubiquitin carboxyl-terminal hydrolase 1 (Homo sapiens) (UniProt O94782); assay: Inhibitors of USP1/UAF1: Pilot qHTS (AID 504865); conditions: purified USP1/UAF1, Ub-rhodamine cleavage fluorescence; series mostly up to 54.9 µM;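 note: rhodamine fluorescence freed from ubiquitin-rhodamine substrate followed over time; top concentration of the series differs between compounds; % is set by controls: 0 for no effect and ±100 for the full control effect; nearly all actives have a fitted effect of over 35% in size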
Summary of the method: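 USP1/UAF1 complex (1nM) preincubated with compound 15 min at room temperature, then Ub-Rho substrate (150nM final) added. Fluorescence read kinetically at 480/540 nm, 6 reads every 60 seconds. Buffer: 50mM HEPES pH 7.8, 0.5mM EDTA, 0.1 mg/ml BSA, 1mM TCEP, 0.01% Tween-20.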

CN1CCN(c2nc(-c3ccc(N(C)C)cc3)nc3ccccc23)CC1
active: Potency [3] 12.6 µM | Potency [10] 15.8 µM | Potency [12] 3.16 µM
inactive: Potency [1] > 11.4 µM | activity change, negative = inhibition [2] 5.88% | activity change, negative = inhibition [4] -2.47% | activity, negative = inhibition [5] 3.05% | Potency [6] > 46 µM | Potency [7] > 46 µM | outcome [8] | Potency [9] | Potency [11] | Potency [13] | outcome [14] | outcome [15] | Potency [16] | Potency [17] | max response [18] 17.5%

OC[C@H]1NC[C@@H](O)[C@@H](O)[C@@H]1O
inactive: Potency [16] | Potency [17] | max response [18] 8.42% | Potency [19] | Potency [20]

Cc1nc2cnc(N3CCNCC3)nc2n(Cc2cccs2)c1=O
inactive: Potency [1] > 11.4 µM | activity change, negative = inhibition [2] -0.143% | activity change, negative = inhibition [4] 6.53% | activity, negative = inhibition [5] 3.44% | Potency [6] > 9.22 µM | Potency [7] > 46 µM | outcome [8] | Potency [9] | Potency [11] | activity change, negative = inhibition ([21]; at 57.5 µM (top of the series)) 6.29% | Potency [22] | Potency [23] | Potency [24] | Potency [25] | Potency [16] | max response [18] 3.08%
28.9%: max response ([21]; measured here: lipid channel max response)
active: Potency [3] 0.631 µM | Potency [10] 3.16 µM | Potency [17] 25.1 µM
24.4%: max response ([21]; measured here: cell count channel max response)
